Where a name gives a salt, the structure may show the parent alone. ± gives the standard deviation of the averaged measurements. Over roughly 1,900 compounds, “normalised cell viability (NPI; 0 = phenylarsine oxide control, 1 = DMSO control)” has its median near 1; the lowest 2% begin near 0.039. This excerpt belongs to a sample that is enriched for the lowest values.
Tested on: NCI-H1944
Experiment: normalised cell viability (NPI; 0 = phenylarsine oxide control, 1 = DMSO control) (fraction of DMSO control); NCI-H1944 is a non-small cell lung cancer line; higher = more viable cells (less compound toxicity)
Conditions: 6 days
[1] = glucocorticoid arm: hydrocortisone 2.75 uM co-treatment, compound 1 µM
[2] = glucocorticoid arm: hydrocortisone 2.75 uM co-treatment, compound 5 µM
[3] = glucocorticoid arm: hydrocortisone 2.75 uM pre-treated 2 days and continued, compound 1 µM
[4] = glucocorticoid arm: hydrocortisone 2.75 uM pre-treated 2 days and continued, compound 5 µM
[5] = glucocorticoid arm: vehicle, compound 1 µM
[6] = glucocorticoid arm: vehicle, compound 5 µM
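Further: CTB read-out in 384-well plates, triplicate wells, NPI normalised per plate against 1 µM phenylarsine oxide (0) and 0.1% DMSO (1) controls.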

C#Cc1ccc2c(c1)C(=O)N(C)Cc1c(C(=O)OCCCOC(=O)c3ncn4c3CN(C)C(=O)c3cc(C#C)ccc3-4)ncn1-2 [Xli 093 hydrate]
normalised cell viability [1]: 0.999 ± 0.011
normalised cell viability [2]: 1.01 ± 0.015
normalised cell viability [3]: 1 ± 0.013
normalised cell viability [4]: 1.01
normalised cell viability [5]: 0.99 ± 0.01
normalised cell viability [6]: 0.9967 ± 0.0015

CCN1CCN(Cc2ccc(-c3cc4c(N[C@H](C)c5ccccc5)ncnc4[nH]3)cc2)CC1
normalised cell viability [1]: 0.812 ± 0.041
normalised cell viability [2]: 0.693 ± 0.043
normalised cell viability [3]: 0.885 ± 0.014
normalised cell viability [4]: 0.752 ± 0.047
normalised cell viability [5]: 0.8103 ± 0.0047
normalised cell viability [6]: 0.6 ± 0.016

COc1cc(OC)c(/C=C/S(=O)(=O)Cc2ccc(OC)c(NCC(=O)O)c2)c(OC)c1
normalised cell viability [1]: 0.307 ± 0.021
normalised cell viability [2]: 0.261 ± 0.026
normalised cell viability [3]: 0.572 ± 0.03
normalised cell viability [4]: 0.572 ± 0.051
normalised cell viability [5]: 0.0447 ± 0.0079
normalised cell viability [6]: 0.0341 ± 0.0062

COc1cc(CC(=O)O)ccc1O [4-Hydroxy-3-methoxyphenylacetic acid]
normalised cell viability [1]: 1.007 ± 0.0058
normalised cell viability [2]: 1.01 ± 0.014
normalised cell viability [3]: 1.01 ± 0.01
normalised cell viability [4]: 1.02
normalised cell viability [5]: 1.01 ± 0.01
normalised cell viability [6]: 1.01

Cc1c(F)ccc(C(=O)Nc2cc([N+](=O)[O-])ccc2N2CCN(C)CC2)c1Cl
normalised cell viability [1]: 1.03 ± 0.011
normalised cell viability [2]: 0.987 ± 0.02
normalised cell viability [3]: 1.027 ± 0.0058
normalised cell viability [4]: 1 ± 0.013
normalised cell viability [5]: 0.9957 ± 0.0075
normalised cell viability [6]: 0.9963 ± 0.0047

O=C(O)[C@H]1NCCC[C@H]1C(=O)O (relative stereo) [cis-Piperidine-2,3-dicarboxylic acid]
normalised cell viability [1]: 1 ± 0.016
normalised cell viability [2]: 1 ± 0.022
normalised cell viability [3]: 1 ± 0.018
normalised cell viability [4]: 0.973 ± 0.0087
normalised cell viability [5]: 0.987 ± 0.0092
normalised cell viability [6]: 0.9887 ± 0.005

CSC(=N)NCCC[C@H](N)C(=O)O [S-Methyl-L-thiocitrulline acetate]
normalised cell viability [1]: 1.003 ± 0.0058
normalised cell viability [2]: 0.984 ± 0.028
normalised cell viability [3]: 1.01 ± 0.01
normalised cell viability [4]: 0.989 ± 0.018
normalised cell viability [5]: 0.9847 ± 0.0051
normalised cell viability [6]: 0.994 ± 0.014

Nc1ncn([C@@H]2O[C@H](CO)[C@@H](O)[C@H]2O)c(=O)n1 [Azacitidine]
normalised cell viability [1]: 1.03
normalised cell viability [2]: 1.11 ± 0.025
normalised cell viability [3]: 1 ± 0.037
normalised cell viability [4]: 0.952 ± 0.24
normalised cell viability [5]: 0.976 ± 0.011
normalised cell viability [6]: 0.903 ± 0.017

Nc1ccn([C@@H]2O[C@H](CO)[C@@H](O)[C@@H]2O)c(=O)n1
normalised cell viability [1]: 0.178 ± 0.001
normalised cell viability [2]: 0.115 ± 0.0035
normalised cell viability [3]: 0.91 ± 0.011
normalised cell viability [4]: 0.31 ± 0.04
normalised cell viability [5]: 0.0325 ± 0.0032
normalised cell viability [6]: 0.0276 ± 0.0059

Nc1ncn([C@@H]2O[C@H](CO)[C@@H](O)[C@H]2O)c(=O)n1 [5-azacytidine]
normalised cell viability [1]: 1.006 ± 0.0063
normalised cell viability [2]: 1.03
normalised cell viability [3]: 1.01 ± 0.018
normalised cell viability [4]: 1.08 ± 0.014
normalised cell viability [5]: 0.972 ± 0.015
normalised cell viability [6]: 0.8937 ± 0.006

Nc1ccn([C@@H]2O[C@H](CO)[C@@H](O)[C@@H]2O)c(=O)n1 [Cytosine-1-beta-D-arabinofuranoside hydrochloride]
normalised cell viability [1]: 0.352 ± 0.026
normalised cell viability [2]: 0.163 ± 0.022
normalised cell viability [3]: 1.03 ± 0.017
normalised cell viability [4]: 0.802 ± 0.22
normalised cell viability [5]: 0.0913 ± 0.011
normalised cell viability [6]: 0.0638 ± 0.0066

Nc1ccn([C@@H]2O[C@H](CO)[C@@H](O)C2(F)F)c(=O)n1 [Gemcitabine hydrochloride; Gemcitabine HCl]
normalised cell viability [1]: 0.202 ± 0.0062
normalised cell viability [2]: 1.04 ± 0.015
normalised cell viability [3]: 0.422 ± 0.044
normalised cell viability [4]: 1.03
normalised cell viability [5]: 0.0536 ± 0.0027
normalised cell viability [6]: 1.013 ± 0.0058

Nc1ncn([C@@H]2O[C@H](CO)[C@@H](O)[C@H]2O)c(=O)n1 [Azacitidine; 5-azacytidine]
normalised cell viability [1]: 1.04 ± 0.026
normalised cell viability [2]: 1.11 ± 0.015
normalised cell viability [3]: 1.04 ± 0.01
normalised cell viability [4]: 1.1 ± 0.021
normalised cell viability [5]: 0.98 ± 0.017
normalised cell viability [6]: 0.766 ± 0.025

Reference: the supplement of paper PMC8285479
